Experimental data published in PubChem BioAssay (NCATS).
Records with an inconclusive call do not appear. Active and inactive are the calls of the source. Unless noted, calls follow the shape of the dose curve; as a rule, active = well fitted curve in the direction sought with a large enough effect; inconclusive = small, poorly fitted or top-dose-only effect, or another doubt; inactive = no such curve, though single readings can be large; an effect the other way counts as inactive or inconclusive.

Columns and labels:
[1] = Quantitative high throughput screen for delayed death inhibitors of the malarial parasite plastid, 96 hour incubation (AID 488745);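 also: luciferase-expressing P. falciparum in erythrocytes at 2% hematocrit and 0.1% parasitemia; series mostly up to about 29 µM; % is scaled to controls: 0 for no effect and ±100 for the full control effect; nearly all actives have a fitted effect of over 70% in size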
In short: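 Infected erythrocytes were added to compound in Albumax-supplemented RPMI 1640 at 0.1% parasitemia and 2% hematocrit (final), incubated 96 h at 37 C under 5% CO2, then luciferase reagent was added and luminescence measured.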

[2] = Quantitative high throughput screen for delayed death inhibitors of the malarial parasite plastid, 48 hour incubation (AID 488752); also: % is scaled to controls: 0 for no effect and ±100 for the full control effect; nearly all actives have a fitted effect of over 65% in size
In short: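 Readout is firefly luciferase luminescence from a reporter integrated into the parasite genome, with lower signal taken as inhibited growth. Infected red cells (0.1% parasitemia, 2% hematocrit final) are cultured with compound for one 48 h cycle at 37 C.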

[3] = biological target: Thioredoxin reductase 1, cytoplasmic (Rattus norvegicus) (UniProt O89049); assay: qHTS Assay for Substrates of Mammalian Selenoprotein Thioredoxin Reductase 1 (TrxR1) (AID 488772);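 also: NADPH fluorescence in the first read after selenite addition and not the 8 min delta; series mostly up to about 57 µM; 0% is about no effect; a drop in NADPH fluorescence below the no-compound background marks a TrxR1 substrate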
Thioredoxin reductase 1, cytoplasmic (Rattus norvegicus), sequence (O89049 whole entry, looked up): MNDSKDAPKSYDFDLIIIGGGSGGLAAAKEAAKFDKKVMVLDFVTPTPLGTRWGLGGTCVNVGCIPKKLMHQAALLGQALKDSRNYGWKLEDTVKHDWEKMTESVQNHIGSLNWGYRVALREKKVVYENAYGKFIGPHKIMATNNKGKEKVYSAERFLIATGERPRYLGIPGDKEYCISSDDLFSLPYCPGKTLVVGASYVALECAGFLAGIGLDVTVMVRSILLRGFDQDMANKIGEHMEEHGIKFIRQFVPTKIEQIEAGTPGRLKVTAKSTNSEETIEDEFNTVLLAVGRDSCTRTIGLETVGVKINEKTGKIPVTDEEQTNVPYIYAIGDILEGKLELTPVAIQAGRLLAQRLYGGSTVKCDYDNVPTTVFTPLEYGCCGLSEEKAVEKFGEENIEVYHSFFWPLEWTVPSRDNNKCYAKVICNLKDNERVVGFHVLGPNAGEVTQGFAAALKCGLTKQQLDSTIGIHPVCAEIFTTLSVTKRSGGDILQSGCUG
In short: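 Quantitative HTS in Tris-HCl buffer at pH 7.5 with EDTA and Tween-20, using rat TrxR1, 400 uM NADPH and 400 uM selenite (final). A fall in initial NADPH fluorescence relative to background marked substrate behaviour.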

[4] = biological target: Thioredoxin reductase 1, cytoplasmic (Rattus norvegicus) (UniProt O89049); assay: qHTS Assay for Inhibitors of Mammalian Selenoprotein Thioredoxin Reductase 1 (TrxR1) (AID 488773); settings: Potency: inhibition;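 also: drop in NADPH fluorescence over an 8 min run after selenite addition; series mostly up to about 57 µM; % is scaled to controls: 0 for no effect and ±100 for the full control effect; nearly all actives have a fitted effect of over 40% in size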
In short: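 Steps: enzyme (90 nM) plus NADPH (400 uM final), 5 min at ~22 deg C; compound added, 15 min; selenite (400 uM final) added; fluorescence followed for 8 min. Concentration-response curves derived from the normalized delta values.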

[5] = biological target: Flap endonuclease 1 (Homo sapiens) (UniProt P39748); assay: qHTS Validation Assay for the Inhibitors of Human Flap endonuclease 1 (FEN1) (AID 488816); also: % is scaled to controls: 0 for no effect and ±100 for the full control effect
Flap endonuclease 1 (Homo sapiens), sequence (P39748 whole entry, looked up): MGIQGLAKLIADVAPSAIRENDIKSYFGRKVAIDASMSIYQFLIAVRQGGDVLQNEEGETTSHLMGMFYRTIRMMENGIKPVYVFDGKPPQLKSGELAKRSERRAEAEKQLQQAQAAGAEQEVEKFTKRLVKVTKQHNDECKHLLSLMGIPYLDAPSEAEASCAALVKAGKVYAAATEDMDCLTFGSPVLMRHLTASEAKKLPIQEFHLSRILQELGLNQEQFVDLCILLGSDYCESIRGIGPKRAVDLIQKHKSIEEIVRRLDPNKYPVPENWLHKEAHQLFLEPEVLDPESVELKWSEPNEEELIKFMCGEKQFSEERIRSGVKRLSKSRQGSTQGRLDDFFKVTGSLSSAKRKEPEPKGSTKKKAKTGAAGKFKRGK
In short: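 Readings taken at 0 and 15 min after starting the reaction with 50 nM (final) substrate supplied the signal. Compounds had first sat with 10 nM FEN1 reagent for 15 min at room temperature. Values come from Hill-equation concentration-response fits.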

[6] = biological target: M-phase phosphoprotein 8 (Homo sapiens) (UniProt Q99549); assay: qHTS Validation Assay for Inhibitors for MPP8 Chromodomain Interactions with Methylated Histone Tails (AID 488949); also: top concentration of the series differs between compounds; % is scaled to controls: 0 for no effect and ±100 for the full control effect; nearly all actives have a fitted effect of over 55% in size
M-phase phosphoprotein 8 (Homo sapiens), sequence (Q99549 whole entry, looked up): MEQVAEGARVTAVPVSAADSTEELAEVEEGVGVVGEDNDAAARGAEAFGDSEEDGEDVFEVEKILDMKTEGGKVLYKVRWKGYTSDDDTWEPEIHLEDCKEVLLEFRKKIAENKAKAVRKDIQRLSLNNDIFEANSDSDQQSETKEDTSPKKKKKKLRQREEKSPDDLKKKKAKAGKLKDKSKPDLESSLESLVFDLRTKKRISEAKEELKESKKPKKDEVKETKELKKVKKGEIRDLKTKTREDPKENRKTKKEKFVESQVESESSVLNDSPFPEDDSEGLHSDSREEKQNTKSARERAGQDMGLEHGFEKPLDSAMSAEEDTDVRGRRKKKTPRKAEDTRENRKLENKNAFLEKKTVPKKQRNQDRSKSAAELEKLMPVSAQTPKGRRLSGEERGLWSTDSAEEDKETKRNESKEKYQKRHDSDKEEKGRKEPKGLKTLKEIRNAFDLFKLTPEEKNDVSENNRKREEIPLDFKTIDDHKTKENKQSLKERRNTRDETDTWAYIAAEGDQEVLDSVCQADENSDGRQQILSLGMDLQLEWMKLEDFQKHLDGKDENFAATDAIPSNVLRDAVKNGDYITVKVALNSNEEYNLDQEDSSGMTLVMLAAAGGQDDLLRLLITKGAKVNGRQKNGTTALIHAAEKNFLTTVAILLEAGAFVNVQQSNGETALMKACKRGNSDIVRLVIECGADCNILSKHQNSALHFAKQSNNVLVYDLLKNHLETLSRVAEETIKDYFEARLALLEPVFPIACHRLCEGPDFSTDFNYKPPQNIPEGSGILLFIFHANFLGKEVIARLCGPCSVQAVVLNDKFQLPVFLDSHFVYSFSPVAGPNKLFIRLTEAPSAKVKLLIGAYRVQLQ
In short: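 MPP8 (50 nM) was pre-bound to 50 nM biotinylated H3(1-18)K9me3 peptide in PBS pH 7.4 with 0.01% Tween-20. Compounds were then added for 30 min at room temperature, and complex disruption was read by AlphaScreen with streptavidin donor and nickel-chelate acceptor beads.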

[7] = biological target: Chromobox protein homolog 1 (Homo sapiens) (UniProt P83916); assay: qHTS Validation Assay for Inhibitors of HP1-beta Chromodomain Interactions with Methylated Histone Tails (AID 488953);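 also: loss of AlphaScreen luminescence from HP1-beta binding biotinylated H3K9me3 peptide; series mostly up to about 110 µM; % is scaled to controls: 0 for no effect and ±100 for the full control effect; nearly all actives have a fitted effect of over 50% in size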
Chromobox protein homolog 1 (Homo sapiens), sequence (P83916 whole entry, looked up): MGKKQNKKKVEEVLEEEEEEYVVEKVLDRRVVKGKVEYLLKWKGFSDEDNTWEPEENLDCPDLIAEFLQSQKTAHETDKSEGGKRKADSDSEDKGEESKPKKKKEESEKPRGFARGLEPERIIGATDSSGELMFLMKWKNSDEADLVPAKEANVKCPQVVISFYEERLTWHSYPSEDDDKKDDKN
In short: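 50 nM HP1-beta + 50 nM biotin-H3(1-18)K9me3, PBS pH 7.4, 0.01% Tween-20, 30 min RT; compound added, 30 min RT; AlphaScreen beads 10 ug/mL final, 30 min dark; luminescence read.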

[8] = biological target: Methanococcus maripaludis chaperonin (MmCpn) (UniProt Q6LX38); assay: High-Throughput Screening for Modulators of Cytosolic Chaperonin Activity: MmCpn Primary Screen (AID 488978);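 also: 50 nM MmCpn enzyme hydrolysing 30 µM ATP at 37 °C; 0% is about no effect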
Methanococcus maripaludis chaperonin (MmCpn), sequence (Q6LX38 1-543): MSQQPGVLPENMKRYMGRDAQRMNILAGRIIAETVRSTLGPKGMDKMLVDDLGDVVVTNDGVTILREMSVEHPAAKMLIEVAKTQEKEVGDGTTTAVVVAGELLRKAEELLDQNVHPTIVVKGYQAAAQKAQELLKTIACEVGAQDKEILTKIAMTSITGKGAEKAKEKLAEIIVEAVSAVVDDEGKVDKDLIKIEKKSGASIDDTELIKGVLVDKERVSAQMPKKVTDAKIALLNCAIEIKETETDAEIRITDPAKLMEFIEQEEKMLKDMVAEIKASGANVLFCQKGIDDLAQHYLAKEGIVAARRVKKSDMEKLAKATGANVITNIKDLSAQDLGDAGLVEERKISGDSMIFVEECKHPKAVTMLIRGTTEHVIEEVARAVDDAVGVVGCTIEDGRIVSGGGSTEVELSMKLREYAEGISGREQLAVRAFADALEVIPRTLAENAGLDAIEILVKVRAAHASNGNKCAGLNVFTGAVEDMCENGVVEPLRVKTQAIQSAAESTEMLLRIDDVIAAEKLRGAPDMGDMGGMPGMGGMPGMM
In short: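 MmCpn at 50 nM final was preincubated 5 min at RT with compound. ATP was then added at 30 uM final for 10 min at 37 C. ADP formed was detected by Transcreener HTRF (665/590 nm).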

[9] = biological target: Transient receptor potential cation channel subfamily V member 1 (Homo sapiens) (UniProt Q8NER1); assay: HTS Assay for Compounds that Act as Enhancers of the Vanilloid Receptor 1 (AID 488979); also: 0% is about no effect
Transient receptor potential cation channel subfamily V member 1 (Homo sapiens), sequence (Q8NER1 whole entry, looked up): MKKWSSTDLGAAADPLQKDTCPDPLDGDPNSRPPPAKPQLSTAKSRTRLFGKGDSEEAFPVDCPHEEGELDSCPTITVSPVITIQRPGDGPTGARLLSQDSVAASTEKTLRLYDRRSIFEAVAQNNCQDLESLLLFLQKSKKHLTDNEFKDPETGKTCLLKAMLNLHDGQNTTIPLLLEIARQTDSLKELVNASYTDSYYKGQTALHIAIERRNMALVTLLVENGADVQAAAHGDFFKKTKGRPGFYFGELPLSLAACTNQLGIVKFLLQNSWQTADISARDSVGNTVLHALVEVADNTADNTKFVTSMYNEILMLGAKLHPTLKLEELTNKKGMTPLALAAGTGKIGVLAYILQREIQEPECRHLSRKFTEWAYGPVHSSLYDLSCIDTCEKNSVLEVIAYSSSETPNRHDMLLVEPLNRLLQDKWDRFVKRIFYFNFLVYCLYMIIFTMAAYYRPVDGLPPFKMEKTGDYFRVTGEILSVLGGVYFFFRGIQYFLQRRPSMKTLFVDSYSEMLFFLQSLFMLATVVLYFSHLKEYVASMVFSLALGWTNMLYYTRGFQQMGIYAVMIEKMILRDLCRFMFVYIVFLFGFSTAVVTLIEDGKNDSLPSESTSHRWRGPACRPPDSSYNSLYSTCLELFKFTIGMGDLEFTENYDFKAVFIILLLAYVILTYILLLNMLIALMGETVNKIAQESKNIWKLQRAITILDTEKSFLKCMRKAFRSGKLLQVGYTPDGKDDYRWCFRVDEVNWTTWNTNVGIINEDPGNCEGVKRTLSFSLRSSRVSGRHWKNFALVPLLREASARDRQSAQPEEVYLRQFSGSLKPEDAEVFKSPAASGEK
In short: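 Calcium influx kinetics via Fluo-8 (480/520 nm) in TRPV1-expressing cells, 2000/well cultured overnight at 35.5C. Compound-alone read 3 min (agonist phase), followed by EC20 capsaicin challenge for 2 min (enhancer phase).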

[10] = biological target: Thyrotropin receptor (Homo sapiens) (UniProt P16473); assay: qHTS Assay for Antagonists of the Thyroid Stimulating Hormone Receptor (AID 488980); also: series mostly up to about 58 µM; 0% is about no effect
Thyrotropin receptor (Homo sapiens), sequence (P16473 whole entry, looked up): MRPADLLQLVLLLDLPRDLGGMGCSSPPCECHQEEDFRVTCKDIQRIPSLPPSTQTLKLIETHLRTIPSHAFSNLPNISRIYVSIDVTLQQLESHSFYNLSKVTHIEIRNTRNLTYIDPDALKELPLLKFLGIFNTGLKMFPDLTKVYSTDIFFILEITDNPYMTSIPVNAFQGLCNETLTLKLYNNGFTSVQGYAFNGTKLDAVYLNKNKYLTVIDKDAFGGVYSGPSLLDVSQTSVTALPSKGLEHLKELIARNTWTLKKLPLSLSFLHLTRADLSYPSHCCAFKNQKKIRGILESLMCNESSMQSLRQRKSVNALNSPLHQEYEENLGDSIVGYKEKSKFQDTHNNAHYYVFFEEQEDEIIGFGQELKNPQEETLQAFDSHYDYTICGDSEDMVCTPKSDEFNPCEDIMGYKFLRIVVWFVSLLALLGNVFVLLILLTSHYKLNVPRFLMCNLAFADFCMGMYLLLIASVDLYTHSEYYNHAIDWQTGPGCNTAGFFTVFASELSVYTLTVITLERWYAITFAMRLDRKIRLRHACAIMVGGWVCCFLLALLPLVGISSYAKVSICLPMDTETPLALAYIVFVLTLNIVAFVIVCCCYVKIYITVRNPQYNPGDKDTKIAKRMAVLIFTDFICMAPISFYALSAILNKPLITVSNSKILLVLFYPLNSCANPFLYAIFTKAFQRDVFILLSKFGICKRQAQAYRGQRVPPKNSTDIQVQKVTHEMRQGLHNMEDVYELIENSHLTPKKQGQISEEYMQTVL
In short: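 TSHR-transfected HEK293 cells (2000/well) in HEPES-buffered HBSS with 70 uM RO 20-1724 were stimulated with 4 nM TSH (EC80, final) in the presence of compound. cAMP was measured by HTRF competition after lysis and 30 min at RT.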

[11] = biological target: D(1A) dopamine receptor (Homo sapiens) (UniProt P21728); assay: HTS Assay for Allosteric Agonists of the Human D1 Dopamine Receptor: Primary Screen for Agonists (AID 488981); also: 0% is about no effect
D(1A) dopamine receptor (Homo sapiens), sequence (P21728 whole entry, looked up): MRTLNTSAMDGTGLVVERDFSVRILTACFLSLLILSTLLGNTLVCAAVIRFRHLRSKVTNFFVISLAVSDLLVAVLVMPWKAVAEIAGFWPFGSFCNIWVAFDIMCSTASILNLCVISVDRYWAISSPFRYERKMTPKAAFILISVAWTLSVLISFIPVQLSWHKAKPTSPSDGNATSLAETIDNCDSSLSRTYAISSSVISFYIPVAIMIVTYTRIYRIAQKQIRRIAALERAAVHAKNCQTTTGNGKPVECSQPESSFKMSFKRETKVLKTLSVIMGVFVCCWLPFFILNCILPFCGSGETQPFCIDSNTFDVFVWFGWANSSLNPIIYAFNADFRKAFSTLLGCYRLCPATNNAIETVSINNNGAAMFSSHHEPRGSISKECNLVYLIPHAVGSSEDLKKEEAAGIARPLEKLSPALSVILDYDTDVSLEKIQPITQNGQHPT
In short: (§1)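 Calcium flux in an inducible, force-coupled HEK293 Trex D1 line (overnight at 30 C): agonist mode is the 180 s kinetic read after compound; potentiator mode is the following 180 s read after dopamine at EC20.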

[12] = biological target: D(1A) dopamine receptor (Homo sapiens) (UniProt P21728); assay: HTS Assay for Allosteric Agonists of the Human D1 Dopamine Receptor: Primary Screen for Potentiators (AID 488982); also: 0% is about no effect
In short: as §1

[13] = biological target: D(1A) dopamine receptor (Homo sapiens) (UniProt P21728); assay: HTS Assay for Allosteric Agonists of the Human D1 Dopamine Receptor: Primary Screen for Antagonists (AID 488983);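 also: calcium flux response to an EC80 dopamine challenge measured with no-wash dye; % is scaled to controls: 0 for no effect and ±100 for the full control effect; nearly all actives have a fitted effect of over 65% in size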
In short: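 Cells are induced with tetracycline and incubated overnight at 30 C, then loaded with calcium dye for 30 to 90 minutes at room temperature. Compound addition is followed by a 180 s read, then an EC80 dopamine addition and another 180 s read.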

[14] = Validation screen for small molecules that induce genotoxicity in human embryonic kidney (HEK293T) cells expressing luciferase-tagged ELG1 (AID 493106); also: 0% is about no effect
In short: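 Luminescence from an ELG1-luciferase fusion serves as the read-out, rising when genetic stress elevates ELG1 protein. HEK293T reporter cells (2,000 per well) received 23 nL compound, incubated 16 hr at 37 °C, then ONE-Glo for 30 min at room temperature.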

[15] = Nrf2 qHTS screen for inhibitors: Validation (AID 493153; active = well fitted inhibition curve with a large enough effect in the main read-out, with a control signal flat, not every such curve was filed as active); settings: Potency: luciferase luminescence; viability change: measured here: cytotoxicity max response
In short: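 Luminescence from an ARE-firefly luciferase reporter in A549 cells gives Nrf2 inhibition; an earlier CellTiter-Fluor fluorescent read flags cytotoxicity. Cells in 5% FBS OPTI-MEM received compound dilution series for 18-24 h at 37°C.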

[16] = biological target: ATP-dependent 6-phosphofructokinase (Trypanosoma brucei brucei) (UniProt O15648); assay: qHTS Assay to Find Inhibitors of T. brucei phosphofructokinase: hit validation (AID 492961);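 also: luminescence reports ADP formed as PFK phosphorylates fructose-6-phosphate with ATP; series mostly up to about 51 µM; % is scaled to controls: 0 for no effect and ±100 for the full control effect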
In short: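 Measures ADP output of PFK (1.25 nM) at 0.1 mM ATP, 0.5 mM F6P, pH 8.0 TEA buffer with 5 mM MgCl2. No-enzyme wells define full inhibition; uninhibited enzyme wells define zero.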

[17] = biological target: ATPase family AAA domain-containing protein 5 (Homo sapiens) (UniProt Q96QE3); assay: Validation screen for small molecules that inhibit ELG1-dependent DNA repair in human embryonic kidney (HEK293T) cells expressing luciferase-tagged ELG1 (AID 493107);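 also: cells co-treated with the DNA-damaging agent 5-fluorouridine alongside compound; series mostly up to about 46 µM; % is scaled to controls: 0 for no effect and ±100 for the full control effect; inhibitors lower the ELG1-luciferase luminescence signal; nearly all actives have a fitted effect of over 70% in size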
In short: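 Luminescence from ONE-Glo, developed 30 min at room temperature, served as read-out of ELG1-luciferase levels. Beforehand, reporter HEK293T cells received 5-fluorouridine plus test compound for 16 hr at 37 °C.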

[18] = qHTS for Inhibitors of Cell Surface uPA Generation: Validation Assay (AID 493164); also: 0% is about no effect
In short: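 RAW 264.7 cells (4000/well) were plated overnight, then exposed for 18 h at 37 C, 5% CO2 to compounds in a 7-point 1:5 titration (2.45 nM–38.3 uM final). Intracellular ATP was read by ATP-Lite luminescence.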

[19] = biological target: Thyrotropin-releasing hormone receptor (Homo sapiens) (UniProt P34981); assay: qHTS for Small Molecule Agonists and Allosteric Enhancers of Human TRH Receptor: Validation Screen for Agonists (AID 493127;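 active = calcium activation more than 3 SD above the typical response in the agonist read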;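 also: intracellular calcium rise by fluo-8 fluorescence before TRH EC20 addition; 0% is about no effect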); settings: TRH receptor agonist cell assay; at 2 µM; stronger effect = higher value
Thyrotropin-releasing hormone receptor (Homo sapiens), sequence (P34981 whole entry, looked up): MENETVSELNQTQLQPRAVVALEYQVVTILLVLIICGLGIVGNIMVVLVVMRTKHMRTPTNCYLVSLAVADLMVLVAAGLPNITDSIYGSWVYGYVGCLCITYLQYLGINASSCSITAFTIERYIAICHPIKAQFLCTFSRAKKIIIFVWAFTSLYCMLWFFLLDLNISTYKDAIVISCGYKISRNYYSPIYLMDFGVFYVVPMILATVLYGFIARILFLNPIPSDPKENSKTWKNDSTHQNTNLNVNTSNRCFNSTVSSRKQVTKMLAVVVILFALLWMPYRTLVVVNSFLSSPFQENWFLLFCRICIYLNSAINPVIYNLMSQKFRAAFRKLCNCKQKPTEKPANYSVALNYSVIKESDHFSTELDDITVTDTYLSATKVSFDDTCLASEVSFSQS
In short: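 Cells 2000/well, 10% FCS, 18 h 33.5C/5% CO2 → fluo-8 Ca dye, RT 30 min–1.5 h → FDSS baseline 10 × 1 s → compound added → 230 cycles (1 s/cycle) agonist mode. TRH controls.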

NCC(CP(=O)(O)O)c1ccc(Cl)cc1 (stereo unspecified)
inactive: Potency [1] | Potency [2] | outcome [3] | Potency [4] | Potency [5] | Potency [6] | Potency [7] | outcome [8] | outcome [9] | outcome [10] | Potency [11] | Potency [12] | Potency [13] | Potency [14] | Potency [15]
3.89%: viability change [15]

CC12NC(Cc3ccccc31)c1ccccc12 (stereo unspecified)
6.2%: viability change [15]
inactive: Potency [1] | Potency [2] | outcome [3] | Potency [4] | Potency [5] | Potency [6] | Potency [7] | outcome [8] | outcome [9] | outcome [10] | Potency [11] | Potency [12] | Potency [13] | Potency [16] | Potency [14] | Potency [17] | Potency [15] | outcome [18]

C[Se]C[C@H](N)C(=O)O
inactive: Potency [1] | Potency [2] | outcome [3] | Potency [4] | Potency [5] | Potency [6] | Potency [7] | outcome [8] | outcome [9] | outcome [10] | Potency [11] | Potency [12] | Potency [13] | Potency [14] | outcome [18]

Clc1cc(I)cc(Cl)c1NC1=NCCN1
inactive: Potency [1] | Potency [2] | outcome [3] | Potency [4] | Potency [5] | Potency [6] | Potency [7] | outcome [8] | outcome [9] | outcome [10] | Potency [11] | Potency [12] | Potency [13] | Potency [14] | Potency [17] | activation [19] 1.69% | Potency [15] | outcome [18]
9.07%: viability change [15]

CP(=O)(O)C1=CCNCC1
-3.56%: viability change [15]
inactive: Potency [1] | Potency [2] | outcome [3] | Potency [4] | Potency [5] | Potency [6] | Potency [7] | outcome [8] | outcome [9] | outcome [10] | Potency [11] | Potency [12] | Potency [13] | Potency [14] | Potency [17] | activation [19] 0.188% | Potency [15] | outcome [18]

OC1CCCCC1N1CCC(c2ccccc2)CC1 (stereo unspecified)
-3.18%: viability change [15]
inactive: Potency [1] | Potency [2] | outcome [3] | Potency [4] | Potency [5] | Potency [6] | Potency [7] | outcome [8] | outcome [9] | outcome [10] | Potency [11] | Potency [12] | Potency [13] | Potency [14] | Potency [17] | activation [19] -3.5% | Potency [15] | outcome [18]

Clc1ccc(N2CC3CCC(C2)N3)nn1
inactive: Potency [1] | Potency [2] | outcome [3] | Potency [4] | Potency [5] | Potency [6] | Potency [7] | outcome [8] | outcome [9] | outcome [10] | Potency [11] | Potency [12] | Potency [13] | Potency [14] | Potency [17] | activation [19] 1.19% | Potency [15] | outcome [18]
4.91%: viability change [15]
